Each structure is given as a SMILES string. “And” between values parts separate entries of the source, which are not always exact repeats. Equal entries are not always repeated. Structures can show the parent of a compound that is named as a salt. The whole screen tested about 5,800 compounds, of which about 620 (11%) showed activity. Shown is part of a subset that was picked to be rich in actives. Unmarked numbers belong to inactive results.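 How the source made its calls: active = score above a cut-off or among the top three wells of a plate; in these data no inactive exceeds 0.85.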

The assay has as its system primary human hepatic stellate cells (donor 1). The experiment in a line: scaled lipid accumulation score (0 = DMSO-like, 1 = nortriptyline-like); higher = stronger HSC inactivation (lipid re-accumulation), active = hit call of the paper. To be noted: 48 h.
Where [1] appears, read: library stock concentration: 10 mM.
Setting [2] is: library stock concentration: 3.33 mM.
Setting [3] is: library stock concentration: 80 uM.
Where [4] appears, read: library stock concentration: 400 uM.
Where [5] appears, read: library stock concentration: 2 mM.

In the case of `CC12CCC(CC1=O)C2(C)C` (stereo not drawn) [Camphor (1r)], where the note is “library stock concentration: 13.1 mM”, the “scaled lipid accumulation score” value was ≤ -0.001.

Consider `CO[C@H]1O[C@@H]2O[C@@]3(C)CC[C@H]4[C@H](C)CC[C@@H]([C@H]1C)[C@@]24OO3`, for which the “scaled lipid accumulation score” value under setting [1] is ≤ 0.

As to `CO[C@H]1O[C@@H]2O[C@@]3(C)CC[C@H]4[C@H](C)CC[C@@H]([C@H]1C)[C@@]24OO3` [Artemether], the “scaled lipid accumulation score” value under setting [2] was ≤ 0; the “scaled lipid accumulation score” value under setting [1] is ≤ 0 and 0.024.

For `CN1CC[C@@H](c2c(O)cc(O)c3c(=O)cc(-c4ccccc4Cl)oc23)[C@@H]1CO`, the “scaled lipid accumulation score” value under setting [2] is ≤ -0.009 and the “scaled lipid accumulation score” value under setting [1] was 0.465.

Take `CS(=O)(=O)c1ccc(-c2cnc(N)c(C(=O)Nc3ccccc3)n2)cc1` [listing 1 of 2 here]: under setting [1], the “scaled lipid accumulation score” value is 0.907 (active).

With `CN1CCN(S(=O)(=O)c2ccc(-c3cnc(N)c(C(=O)Nc4cccnc4)n3)cc2)CC1` [listing 1 of 2 here], under setting [2], the “scaled lipid accumulation score” value is 0.821.

With `CN(C)c1nc(N)c(C(=O)Nc2cccnc2)nc1Cl` [ACDPP hydrochloride], under setting [1], the “scaled lipid accumulation score” value was ≤ -0.001.

Turning to `CN1CCN(S(=O)(=O)c2ccc(-c3cnc(N)c(C(=O)Nc4cccnc4)n3)cc2)CC1` [listing 2 of 2 here], the “scaled lipid accumulation score” value under setting [1] is 1.02 (active).

Consider `CS(=O)(=O)c1ccc(C(=O)Nc2ccc(Cl)c(-c3ccccn3)c2)c(Cl)c1` [Vismodegib (GDC-0449)], for which the “scaled lipid accumulation score” value by setting is: under setting [2], 0.002; under setting [1], ≤ 0.

For `CS(=O)(=O)c1ccc(-c2cnc(N)c(C(=O)Nc3ccccc3)n2)cc1` [listing 2 of 2 here], the “scaled lipid accumulation score” value is 0.017 under setting [3]; ≤ 0 under setting [4]; ≤ 0 under setting [5]; 0.225 under setting [2]; 0.489 under setting [1].

With `Cl.O=C([O-])c1ccc(-c2c3nc(c(-c4ccc(C(=O)O)cc4)c4nc(c(-c5ccc(C(=O)O)cc5)c5ccc([nH]5)c(-c5ccc(C(=O)[O-])cc5)c5ccc2[n-]5)C=C4)C=C3)cc1.[Mn+3]` [MnTBAP chloride], the “scaled lipid accumulation score” value (library stock concentration: 5.7 mM) was ≤ -0.012.

As for `Cc1cn([C@H]2O[C@@H](CO)[C@H](O)[C@H]2F)c(=O)[nH]c1=O` [Clevudine], the “scaled lipid accumulation score” value is, setting by setting: under setting [2], ≤ 0; under setting [1], ≤ 0.

For `O=C(CCC/C=C\C[C@H]1C(=O)C[C@@H](O)C1/C=C/[C@@H](O)CCc1ccccc1)NC(CO)CO` (stereo partly drawn) [17-phenyl trinor Prostaglandin E2 serinol amide], for the setting “library stock concentration: 1 mM”, the “scaled lipid accumulation score” value is ≤ 0.

For the molecule `NC(=O)N[C@@H](CCC(=O)O)C(=O)O`, under setting [1], the “scaled lipid accumulation score” value is ≤ 0.

For `O=C(Oc1cc(S(=O)(=O)c2ccccc2)ccc1[N+](=O)[O-])c1ccc(Cl)cc1`, the “scaled lipid accumulation score” value under setting [2] was ≤ -0.009 and the “scaled lipid accumulation score” value under setting [1] is ≤ 0.

Take `S=C(NCc1ccc2c(c1)OCO2)N1CCN(c2ncnc3c2oc2ccccc23)CC1` [Amuvatinib (MP-470)]: the “scaled lipid accumulation score” value runs as follows: under setting [2], 0.006; under setting [1], ≤ 0.

In the case of `S=C(NCc1ccc2c(c1)OCO2)N1CCN(c2ncnc3c2oc2ccccc23)CC1` [Amuvatinib  (MP-470) (10 mM)], the “scaled lipid accumulation score” value under setting [1] was 0.068.

As to `S=C(NCc1ccc2c(c1)OCO2)N1CCN(c2ncnc3c2oc2ccccc23)CC1` [Amuvatinib  (MP-470) (0.4 mM)], the “scaled lipid accumulation score” value under setting [4] is 0.042.

Turning to `S=C(NCc1ccc2c(c1)OCO2)N1CCN(c2ncnc3c2oc2ccccc23)CC1`, the “scaled lipid accumulation score” value was 0.069 under setting [3], ≤ -0.009 under setting [4], 0.025 under setting [5] and 0.035 under setting [1].

For `S=C(NCc1ccc2c(c1)OCO2)N1CCN(c2ncnc3c2oc2ccccc23)CC1` [Amuvatinib  (MP-470) (2 mM)], under setting [5], the “scaled lipid accumulation score” value was 0.074.

Values taken from the supplement of paper PMC9135407.
